For 95 compounds, inhibition results are on record in PubChem BioAssay AID1063 (University of Pittsburgh Molecular Library Screening Center, 2008).

Out of some 200,000 compounds screened, about 18,000 (9%) were called active. The sample holds actives, similar compounds and a random draw of the others, so the mix is not that of the screen. A number with no mark means an inactive call. No stated cut-off is given here; in the data, active means inhibition above about 50%; inactive means the rest.

This assay is described as follows: antileishmanial activity against promastigotes – primary screen (AID 1063).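 Further: promastigotes grown with compound for 44 hours at 28 °C.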 Particulars: Leishmania major promastigotes, resazurin fluorescence viability; at 10 µM; stronger effect = higher value. For orientation: The colour change of resazurin is a common sign of viable cells or microbes.
For `Cc1ccc(NC(=O)c2csc3c2CCCC3)cc1`, the inhibition (in general, the relative decrease from the control value, in per cent) is 12.4%. The same measure for `COc1ccc(C(=O)NC(=S)NNC(=O)c2c(-c3ccccc3)noc2C)cc1`: -0.99%.

In the case of `O=C(NCc1ccco1)c1cccn2c(=O)c3c4c(sc3nc12)CCCC4`, the inhibition was -1.47%.

Take `O=C(Nc1nnc(C2CC2)s1)C1=NN(C2CCS(=O)(=O)C2)C(=O)CC1` (stereo not given): the inhibition was -3.9%. As to `COc1ccc(S(=O)(=O)N2CCN(C(=O)c3cc(C)oc3C)CC2)cc1`, the inhibition is 8.89%. On to `Cc1ccc(CN2CCN(Cc3ccc(OCCO)cc3)CC2CCO)o1` (stereo not given), for which the inhibition was -4.28%.

With `CCc1ccccc1NC(=S)N(CCN1CCCCCC1)Cc1ccco1`, the inhibition was 21.6%.

On to `Clc1ccc(C2=CSC3=Nc4cccc5cccc(c45)N23)cc1`, for which the inhibition was 99.4% (active). On to `Cn1c(=O)c2c(ncn2CC(=O)N2CCN(c3ccccc3)CC2)n(C)c1=O`, for which the inhibition was -3.01%. On to `O=S(=O)(O)c1nc2ccccc2n1Cc1ccc(Cl)cc1`, for which the inhibition was -5.39%.

As for `Cc1cc(CNCc2c(C(=O)N(C)Cc3ccccc3)nc3ccccn23)nn1C`, the inhibition was 0.26%. The figure for `O=C(N/N=C/c1ccc2c(c1)OCO2)c1ccc(Cn2cc([N+](=O)[O-])cn2)o1` is 87% (active); for `CC(C)C(NC(=O)c1ccc(Cl)cc1)C(=O)O` (stereo not given) it is 27.4%.

Take `CCC(C)N(C)C1CCN(C(=S)Nc2ccc(OC)cc2)CC1` (stereo not given): the inhibition is 34.2%. Take `CC(=O)Nc1ccc(NC(=S)NC(=O)/C=C/c2ccccc2)cc1`: the inhibition is -1.29%. The figure for `CCC(C)(C)n1nnnc1C(c1cccs1)N1CCN(c2nc3ccccc3s2)CC1` (stereo not given) is 81.4% (active); for `O=[N+]([O-])c1cccc(C2=NCCS2)c1` it is -6.13%. The figure for `Cc1cc(C)cc(NC(=O)COC(=O)c2cc(C)oc2C)c1` is -1.77%; for `CCOC(=O)c1ccc(NC(=S)N2CCCC2)cc1` it is 1.46%; for `N/C(=N\OC(=O)CCc1ccccc1)c1cccnc1` it is -5.44%.

Consider `CC(OC(=O)c1ccc2ccccc2n1)C(=O)c1ccccc1` (stereo not given), for which the inhibition was -9.05%. For the compound `Cn1c2ccccc2c2c(C(=O)N3CCN(c4ccc(F)cc4)CC3)cn(C3CCCC3)c(=O)c21`, the inhibition is 99.4% (active). Take `COc1ccc(Cl)cc1NC(=O)CN(C)Cc1ccc(OC)c(OC)c1`: the inhibition is 1.17%.

As to `Cc1cccc(C(=O)NNC(=O)c2cccc([N+](=O)[O-])c2)c1`, the inhibition is 4.56%. For the compound `CCC(=O)Oc1cccc(C(=O)Nc2ccc(-c3nnc(-c4ccco4)o3)cc2)c1`, the inhibition is 98.9% (active).

With `Cc1ccc(NC(=O)c2cccnc2C(=O)Nc2ccc(C)cc2)cc1`, the inhibition was -1.85%. As for `OCC1(CCOc2ccccc2)CCN(Cc2cn[nH]c2-c2ccccc2)CC1`, the inhibition is -2.84%. As for `CNCC(O)CN1CCN(c2ccccc2OC)CC1` (stereo not given), the inhibition is -6.68%. The same measure for `Cc1ccccc1NC(=O)c1ccc(COc2ccc3c(C)cc(=O)oc3c2)cc1`: -4.07%; for `CCn1cc(CN2CCCC(CNS(=O)(=O)Cc3ccccc3)C2)cn1` (stereo not given): 50.3% (active); for `CC(C)C(=O)NCc1cc(-c2ccc(Cl)cc2)no1`: 1.34%. In the case of `Cn1cnc([N+](=O)[O-])c1Sc1ccccc1`, the inhibition was 51.5% (active).

Turning to `N#Cc1cccc(Nc2c3c(nc4ccccc24)CCCC3)c1`, the inhibition was 86.9% (active). The figure for `O=C(O)Cc1ccc(NCc2ccccc2Cl)cc1` is -1.01%; for `COc1cccc(NC(=S)N(CCc2c(C)[nH]c3ccccc23)Cc2ccco2)c1` it is 19.9%; for `Cc1noc(C)c1CSCC(=O)Nc1nc2ccc(Oc3ccccc3)cc2s1` it is 2.23%. The figure for `Cc1ccc2oc(=O)c3cnn(CC(=O)N(Cc4ccco4)C4CCCCC4)c3c2c1` is 22.1%; for `O=C(NCC1CCCO1)C1CCN(C2CCN(C(=O)C3CCCCC3)CC2)CC1` (stereo not given) it is -2.22%. With `N#Cc1nc(Cc2ccccc2)oc1NCCc1ccccc1`, the inhibition was 0.9%.

As for `CC(CN1CCOCC1)c1ccccc1` (stereo not given), the inhibition is 5.49%. `CC(C)(C)C1CCC(C(=O)Nc2cccnc2)CC1` (stereo not given): the inhibition was -5.65%. Take `CC1CC(C)CN(CCC(=O)Nc2ccc3c(c2)CCC3)C1` (stereo not given): the inhibition is 65.4% (active). The same measure for `CCOC(=O)Cc1csc(NC(=O)COc2ccc3c(C)cc(=O)oc3c2)n1`: 13.5%.

In the case of `COc1cc(OC)nc(S(C)(=O)=O)n1`, the inhibition is -0.01%.

On to `c1ccc(C2=Nc3cccc4cccc(c34)N2)cc1`, for which the inhibition is 19.1%. The figure for `O=C(N/N=C/c1ccc(OCC2COCCO2)cc1)c1ccc(Br)cc1` (stereo not given) is 40.5%. The same measure for `CC(=O)N/N=C(\C)c1ccc(Br)cc1Br`: -4.52%; for `CCOC(=O)c1sc(-c2cccc([N+](=O)[O-])c2)cc1N`: 4.06%. The same measure for `COc1cc(OC)cc(-c2nc3nc(C)c(CCC(=O)NCc4ccco4)c(C)n3n2)c1`: 2%; for `O=C(NNC(=S)NC(=O)c1cn(-c2ccccc2)nc1-c1ccccc1)c1ccncc1`: 54.9% (active); for `O=C(NC(Cc1c[nH]c2ccccc12)C(=O)O)/C(=C/c1ccco1)NC(=O)c1ccccc1` (stereo not given): 3.28%.

Consider `Cc1cc(C)cc(OCC(=O)NCc2cc(C)nc3ccccc23)c1`, for which the inhibition is 36.5%. The same measure for `COc1ccc2cc(CCl)c(Cl)nc2c1`: 5.05%; for `Cc1ccc(NC(=O)CSCC(=O)NC2CCCCC2)cc1`: 14.3%; for `CCOC(=O)C1(Cc2cccc(OC)c2)CCN(Cc2csc(C(C)=O)c2)CC1`: 92.9% (active).

Take `O=C(Nc1ccc(CSc2ccccc2)cc1)c1ccc(CN2CCOCC2)cc1`: the inhibition was 95.2% (active).

With `Cc1cc(C2=NNC(=Nc3ccc(S(=O)(=O)N4CCOCC4)cc3)SC2)c(C)n1CC1CCCO1` (stereo not given), the inhibition is -7.5%.

For the compound `N=c1c2c3c(sc2ncn1CCCN1CCOCC1)CCCCC3`, the inhibition is 90.5% (active). The same measure for `CCN(CCCNC(=O)CCn1c(=O)[nH]c2ccsc2c1=O)c1ccccc1`: -5.73%.

In the case of `COC(=O)c1ccccc1NS(=O)(=O)c1ccc2[nH]c(=O)[nH]c2c1`, the inhibition was 86.2% (active). As for `Cc1ccccc1-n1c(C)cc(/C=C2\NC(=O)NC2=O)c1C`, the inhibition was 7.26%. The figure for `CC(=O)NC(CC(=O)O)c1ccc(F)cc1` (stereo not given) is -5.31%; for `Cc1cc(NC(=O)CN2C(=O)NC(C)(CCc3ccccc3)C2=O)no1` (stereo not given) it is 2.34%; for `O=C(CSc1ccc(-c2cccs2)nn1)Nc1ccccc1F` it is 10.6%.

For `O=C(Nc1ccc(F)cc1)N1CCCC(c2nc3c(nnn3Cc3ccccc3Cl)c(=O)[nH]2)C1` (stereo not given), the inhibition was -7.44%.

Consider `COC(=O)c1ccc(NCC(=O)N2CCCCCC2)cc1`, for which the inhibition is -4.15%. The figure for `Cc1ccc(-n2cc(CN(C)Cc3nccn3C)c(-c3cccc(C)c3)n2)cc1` is 39%; for `O=C(CSc1ccsc1[N+](=O)[O-])N1CCCCC1` it is 14.2%. For `O=C(Cn1nnc2ccccc2c1=O)NCc1ccc(Cl)cc1`, the inhibition is -4.83%. Consider `O=C(C1CCN(S(=O)(=O)c2cnc[nH]2)CC1)N1CCN(Cc2ccc3c(c2)OCO3)CC1`, for which the inhibition is -5.72%. The same measure for `O=C(Nc1cccc(NC(=O)N2CCN(c3ccccc3)CC2)c1)N1CCN(c2ccccc2)CC1`: 35.8%; for `S=C(NCC1COc2ccccc2O1)Nc1ccc(Br)cc1` (stereo not given): -3.43%; for `CC(C)(C)NC(=O)C(=O)NN=C1CCCCCCC1`: 9.68%. Consider `Cc1ccc(Nc2cc(C)nc3c(C)ccc([N+](=O)[O-])c23)cc1`, for which the inhibition is 87.2% (active). Turning to `CN1CCN(C(=O)CCc2nc(-c3ccc(Cl)cc3)no2)CC1`, the inhibition is -4.14%. As to `CCOC(=O)Cc1csc(SCC(=O)NC(C)C23CC4CC(CC(C4)C2)C3)n1` (stereo not given), the inhibition was 98.6% (active). The same measure for `O=[N+]([O-])c1ccc(F)cc1Oc1nc(-c2cccnc2)nc2ccccc12`: 16.9%; for `Cc1ccccc1OCC(=O)Nc1ccc(N2CCN(C(=O)C(C)C)CC2)c(Cl)c1`: 40.7%; for `O=C(CCS(=O)(=O)Cc1ccccc1)Nc1ccc2c(c1)OCCO2`: -2.36%. Take `O=C(/C=C/c1cn(-c2ccccc2)nc1-c1ccc2c(c1)OCCO2)NCCCN1CCOCC1`: the inhibition is 41.1%. For `CCOC(=O)c1sc(=NC(=O)/C=C/c2cccs2)n(C)c1C`, the inhibition was -7.45%. `COc1ccc2c(c1OC)C(=O)OC2Nc1nc(-c2ccccc2)cs1` (stereo not given): the inhibition is 99.8% (active).

`CN1CCN(c2ccc(S(=O)(=O)Nc3ccccc3)cc2[N+](=O)[O-])CC1`: the inhibition was 63.2% (active). The same measure for `Cc1ccnc(NC(=O)c2ccc(NC(=O)c3ccco3)cc2)c1`: -2.95%; for `Cc1ccc(N(NC(=O)C(C)(C)O)C(=O)c2ccccc2)cc1C`: -3.54%; for `c1ccc2[nH]c(NCCN3CCOCC3)nc2c1`: 0.2%. Take `Brc1cc(/C=N/n2cnnc2)oc1Br`: the inhibition is -0.54%. For the compound `COc1ccccc1CNC(=O)COc1ccc(C)nc1[N+](=O)[O-]`, the inhibition is 0.88%. For the compound `COc1ccccc1N1CCN(CCCCOc2ccc(F)cc2)CC1`, the inhibition was -5.52%.

Turning to `COc1ccc(CCNc2nc(-c3cccc(NC(C)=O)c3)cs2)cc1OC`, the inhibition is 3.47%. The same measure for `C/C(=N\NC(=S)NC(C)C)c1ccc(C(C)(C)C)cc1`: 15%; for `Cc1cc(C)c(C#N)c(SCc2[nH]nc3c2C(c2ccccc2)C(C#N)=C(N)O3)n1` (stereo not given): 8.99%. The figure for `CCOC(=O)C1CCN(C(=O)C2CCN(S(=O)(=O)c3c(C)noc3C)CC2)CC1` is -2.98%. The same measure for `N=C1C(c2nc3ccccc3s2)=C(O)CN1NC(=O)c1ccc([N+](=O)[O-])cc1`: -3.94%. For the compound `N#CC1=C(N)N(c2ccccc2)C2=C(C(=O)CCC2)C1c1ccccc1` (stereo not given), the inhibition is 69.2% (active).
